# In the library only some 19% were active in any assay of this set; here they are far more common.
# TDP1 cell noCPT: qHTS for Inhibitors of human tyrosyl-DNA phosphodiesterase 1 (TDP1): qHTS in cells in absence of CPT | AID 686978, 2013 | DT40 Tdp1-/- hTDP1 cells, no CPT, ATP luminescence, 48 h | Potency, µM (doses to about 46.2 µM), for the others: at the highest dose activity change, negative = growth inhibition, hits mostly inhibitors | 420,000 tested, 15% active; note: potency is the fitted concentration of half-maximal effect; nearly all actives have a fitted effect of over 55% in size
#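 Seeded 400 DT40-hTDP1 cells/well (vehicle DMSO, no 20 nM CPT); pinned compounds; ≥48 hr at 37 °C; CellTiter-Glo luminescence as viability measure.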
# ELG1 DNA repair: blocks ELG1-dependent DNA repair in HEK293T cells; HEK293T ELG1-luciferase reporter, luminescence, 16 h; DNA damage induced by 5-fluorouridine; Potency, µM (titrated, usually from 46.1 µM), inactives show top-dose activity change, negative = inhibition, most hits filed as inhibitors; 330,000 tested, 2.3% active; AID 504467; note: potency is the fitted concentration of half-maximal effect; nearly all actives have a fitted effect of over 55% in size
#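 Luminescence from the luciferase reporter, measured 30 min after ONE-Glo reagent at room temperature, was the read-out. Beforehand, 2,000 cells per well were exposed for 16 hr at 37 °C to 5-fluorouridine together with compound or vehicle.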
# IL-1B inflam inh: inhibitors of inflammasome signaling (IL-1 beta secretion); THP-1 LPS/ATP IL-1B secretion, AlphaLISA, 16 h; active compounds read low; activity change, % at 57.5 µM; 360,000 tested, 4.7% active; in the data active = activity change below about -50%; inconclusive = mostly about -30% to -49%
#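 THP-1 cells pretreated 1 hr with compounds (up to 57.5 uM final), then stimulated with LPS (250 ng/mL final) plus ATP (1.25 mM final); secreted IL-1B measured by AlphaLISA after 16 hr, decreased signal indicating inhibition.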
# HT1080 IDH1KD tx: toxicity to HT-1080 IDH1 knockdown cells (counter line); 360,000 tested, 2% active; HT-1080 IDH1 knockdown viability, ATP luminescence, 48 h; Potency, µM (doses to about 46.1 µM), for inactives: top-dose activity, negative = toxicity, hits mostly cytotoxic;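 note: potency is the fitted concentration of half-maximal effect; 0% = DMSO wells and -100% = cell-free medium wells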
#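 After a 2 h attachment period, IDH1KD HT-1080 cells took pin-transferred compound for 48 h at 37 °C; ATP-based luminescence after 10 min room-temperature reagent incubation reported viability.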
# TDP1 cell CPT: growth inhibition of DT40 Tdp1-/-;hTDP1 cells with camptothecin (screen for TDP1 inhibitors); chicken DT40 Tdp1-/-;hTDP1 cells + 20 nM CPT, ATP luminescence, 48 h; Potency, µM (highest dose often 46.2 µM), without a hit: top-dose activity change, negative = growth inhibition, most hits filed as inhibitors; AID 686979; 420,000 tested, 12% active; note: potency is the fitted concentration of half-maximal effect; nearly all actives have a fitted effect of over 55% in size
#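 Chicken DT40 Tdp1-/- cells stably complemented with human TDP1 were seeded at 400 cells/well in medium containing 20 nM camptothecin, exposed to pin-transferred compounds, and grown at 37 °C for at least 48 hr. Viability was read as ATP luminescence.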
# HT1080-NT tox: kills 2HG-producing HT-1080-NT fibrosarcoma cells. HT-1080-NT fibrosarcoma viability, CellTiter-Glo ATP luminescence, 48 h. Potency, µM (highest dose often 46.1 µM), for inactives: at the highest dose activity, negative = less viability, actives largely listed as cytotoxic. 360,000 tested, 1.6% active;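 note: NT is the 2HG producing partner of a matched IDH1 knockdown line; potency is the fitted concentration of half-maximal effect; 0% = DMSO-treated cells and -100% = media-only wells without cells; nearly all actives have a fitted effect of over 55% in size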
#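 HT-1080-NT; 750 cells/well; 5% FBS RPMI; 48 h compound, 37 degrees C; CellTiter-Glo luminescence; curve fitting and curve-class assignment.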
# * marks the source's active call; other numbers are inactive results; ? = inconclusive; · = no result shown; ! = not confirmed by another sample; [ ] = another dose, or the depositor's remark. Unless noted, calls come from the whole dose curve; as a rule, active = well fitted curve in the direction sought with a large enough effect; inconclusive = small, poorly fitted or top-dose-only effect, or another doubt; inactive = no such curve, though single readings can be large; an effect the other way counts as inactive or inconclusive. Unless noted, % is set by controls: 0 for no effect and ±100 for the full control effect.
SMILES,TDP1 cell noCPT,ELG1 DNA repair,IL-1B inflam inh,HT1080 IDH1KD tx,TDP1 cell CPT,HT1080-NT tox
COc1ccc(CCNC(=O)c2ccc(CS(=O)(=O)Cc3ccc(C)cc3)o2)cc1OC,23.1µM*,·,16.9,-3.9%,?,8.8%
COc1ccccc1NC(=O)c1ccc(Br)c(S(=O)(=O)N2CCCC2)c1,?,-6.6%,-13.5,?,?,?
COc1cc2nc(Cl)nc(N3CCN(C)CC3)c2cc1OC,·,6.3%,·,·,·,·
CCn1c2ccccc2c2cc(/C=N/NC(=O)c3ccccc3)ccc21,16.4µM*,?,?,?,14.6µM*,?
CSc1cccc(Nc2cc(C(=O)NCCCN(Cc3ccccc3)C(C)C)c3ccccc3n2)c1,4.61µM*,·,·,·,5.8µM*,·
Cc1cccc(-n2cc(-c3ccccc3)c3c(NC(C)C)ncnc32)c1,23.1µM*,·,·,·,20.6µM*,·
CCCCN(C)CCCNC(=O)Cn1ncc2c3ccccc3n(Cc3ccccc3F)c2c1=O,13µM*,·,·,·,13µM*,·
CCOc1ccccc1CN(CCc1ccc2c(c1)OCO2)Cc1cccc(OC)c1OC,16.4µM*,·,·,·,18.4µM*,·
NS(=O)(=O)c1ccc(NC(=O)/C=C/c2cccc(Cl)c2)cc1,?,-3.2%,-25.7,-8.7%,?,-2.0%
O=c1c2c(c(-c3ccccc3)nn1Cc1ccccc1)CCCC2,-17.5%,-9.0%,?,5.9%,-28.1%,7.9%
CCOc1cc(Br)c(CC(=O)NC2CCCCCC2)cc1OCC,20.6µM*,-29.2%,-5.3,-12.9%,?,-13.4%
CCOc1ccc(OCC(=O)Nc2ccc(S(=O)(=O)Nc3cc(C)nc(C)n3)cc2)cc1,-24.0%,9.5%,142.4,3.8%,2.0%,6.2%
CCOC(=O)C1CCN(S(=O)(=O)c2ccc(Cl)cc2)CC1,15.6%,-8.8%,-1.5,-4.3%,33.1%,6.5%
CC(C)Cn1c(-c2cccs2)nc2nc3ccccc3nc21,14.6µM*,?,-9.4,-8.4%,16.4µM*,-11.3%
CC(C)(C)NCc1cc(Br)ccc1OCc1cccs1,?,-24.9%,-58.9*,-11.4%,?,-22.3%
O=C(Nc1ccc(N2CCCCC2)cc1)c1ccc2c(c1)OCCO2,?,?,-27.3,-27.9%,?,-6.7%
Cc1c(Cl)cccc1NC(=O)c1cc(-c2cccs2)on1,-27.7%,·,·,·,?,·
OC(c1ccc(F)cc1)c1nc(-c2cnc3ccccc3c2)cs1 (centres undefined),?,·,49.2,0.0%,18.4µM*,-8.9%
CCCCCC[n+]1c(-c2ccc(Cl)cc2Cl)csc1Nc1ccccc1,23.1µM*,-2.8%,22.0,1.8%,?,4.1%
C=CC[C@@H](CC(=O)N[C@H](CO)Cc1ccccc1)C(=O)N[C@@H](COC(=O)[C@@H](CC=C)CC(=O)OC(C)(C)C)Cc1c[nH]c2ccccc12,?,-19.1%,-27.2,-8.8%,16.4µM*,-5.4%
Cc1cccc(NS(=O)(=O)c2nnc(NC(=O)C3CCCCC3)s2)c1,?,-3.7%,35.6,-7.1%,?,-6.6%
O=C(COc1ccccc1)NCC(=O)N1CCCC(C(F)(F)F)C1 (centres undefined),-5.8%,·,12.9,10.1%,-6.6%,-1.8%
COc1ccc2cc3cc(C(=O)NCCN4CCc5ccccc5C4)oc3nc2c1,?,?,-19.8,?,?,-23.9%
CCOc1ccccc1CN1CCN(Cc2cc3ccccc3[nH]2)CC1CCO (centres undefined),?,4.4%,?,?,?,23.1µM*
CCOc1ccc(OCCC(=O)N(CCOC)c2c(N)n(Cc3ccccc3)c(=O)[nH]c2=O)cc1,15.1%,·,-6.8,-1.1%,-3.0%,4.0%[9.24 µM]
SMILES,TDP1 cell noCPT,ELG1 DNA repair,IL-1B inflam inh,HT1080 IDH1KD tx,TDP1 cell CPT,HT1080-NT tox
CCc1cc(C(=O)NCC(C)(C)N2CCOCC2)sc1C,-23.7%,6.3%,17.2,13.5%,1.5%,9.9%
CC(C)(c1cc(Br)c(O)c(Br)c1)c1cc(Br)c(O)c(Br)c1,-27.7%,3.7%,26.4,-5.3%,29.7%,1.2%
Cc1ccc(S(=O)(=O)c2nc(-c3cccc(C)c3)oc2N2CCN(c3ccccc3)CC2)cc1,1.46µM*,·,·,·,?,·
c1ccc(N/N=C(\Cc2nc3ccccc3[nH]2)c2ccccc2)cc1,?,?,-67.6*,-23.0%,?,-4.1%
CC1CCN(C2=C(NS(=O)(=O)c3ccccc3)C(=O)c3ccccc3C2=O)CC1,?,-15.3%,-73.6*,?,?,-26.8%
CN(C1(C)CCS(=O)(=O)C1)S(=O)(=O)c1ccc2ccccc2c1 (centres undefined),-23.4%,-21.5%,?,-2.1%,-12.0%,-7.3%
NC(Cc1ccc(F)cc1)c1csc(Nc2nccc(C(F)(F)F)n2)n1 (centres undefined),14.6µM*,·,-59.4*,14.6µM*,?,23.1µM*
O=C(Nc1ccc([N+](=O)[O-])cc1)N1CCCCCC1,8.2%,?,-0.6,10.3%,-25.7%,13.6%
CC(C)NC(=O)c1nn(C)c2c1CS(=O)(=O)c1ccccc1-2,0.4%,·,·,·,-20.1%,·
O=C(/C=C/c1ccc(-c2ccc(F)cc2)o1)N1CCCC1,20.6µM*,?,-75.4*,-7.9%,?,-14.0%
O=C(NCC1CCC2(CCN(Cc3cccn3-c3ccc(Cl)cn3)CC2)O1)c1ccccc1 (centres undefined),-7.1%,·,·,·,0.3%,·
COc1cc(-c2nnc3n(CCc4ccccc4)c(=O)c4ccccc4n23)cc(OC)c1OC,16.4µM*,20.6µM*,14.8,5.9%,?,7.8%
Cn1cccc1C(=O)NC(=O)COC(=O)c1cc(S(=O)(=O)N2CCCCC2)ccc1Cl,-19.6%,4.4%,32.3,0.0%,?,-1.4%
COc1ccc(C(=O)NC(=S)Nc2ccccc2N2CCOCC2)cc1[N+](=O)[O-],16.4µM*,18.4µM*,21.9,-14.7%,16.4µM*,-10.6%
CS(=O)(=O)CCC(C(=O)O)N1C(=O)c2ccc(Oc3ccc(Cl)cc3)cc2C1=O (centres undefined),-0.7%,-4.0%,0.0,7.1%,-1.1%,3.0%
CCN(CC)S(=O)(=O)c1ccc(C)c(NC(=O)COC(=O)CCC(=O)c2cccs2)c1,-10.8%,1.0%,17.4,7.8%,3.3%,-3.4%
CN(C)CCNS(=O)(=O)c1ccc(N2CCc3ccccc32)c([N+](=O)[O-])c1,25.9µM*,6.8%,-23.1,?,16.4µM*,?
CC(CN1C(C)CCCC1C)OC(=O)c1cccc(Br)c1 (centres undefined),-20.0%,-1.0%,15.3,-3.2%,2.9%,0.5%
